# Assay results as given in publication PMC7862700, “An all-to-all approach to the identification of sequence-specific readers for epigenetic DNA modifications on cytosine”.
# Columns and labels:
# Assay in all cases: DAPPL (digital affinity profiling via proximity ligation, sequencing); 10 mM Tris-HCl pH 7.5, 50 mM NaCl, 1 mM DTT, 4% glycerol, room temperature, 30 min; GST-TFs on glutathione beads, 16-mer random dsDNA library, 0.1% formaldehyde crosslink after washing; high values mean tight binding
# Settings in all cases: protein: recombinant; tags: N-terminal GST; dsDNA, one strand shown
# ELK1 = molecular target: T1, ELK1 (Homo sapiens, UniProt P19419 1-428)
# T1 sequence: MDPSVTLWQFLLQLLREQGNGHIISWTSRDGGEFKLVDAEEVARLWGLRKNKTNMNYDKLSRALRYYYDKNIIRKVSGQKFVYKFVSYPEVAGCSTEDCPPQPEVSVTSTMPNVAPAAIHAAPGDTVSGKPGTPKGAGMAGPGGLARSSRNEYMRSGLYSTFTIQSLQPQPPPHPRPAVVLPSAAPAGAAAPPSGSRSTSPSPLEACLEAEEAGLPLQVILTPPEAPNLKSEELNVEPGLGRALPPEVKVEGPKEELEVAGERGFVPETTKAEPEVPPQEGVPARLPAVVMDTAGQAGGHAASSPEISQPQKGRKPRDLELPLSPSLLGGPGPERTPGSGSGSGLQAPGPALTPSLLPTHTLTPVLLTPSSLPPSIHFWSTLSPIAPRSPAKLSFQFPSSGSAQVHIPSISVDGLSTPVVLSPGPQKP
# Method in brief: (§1)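 A tag-only sample was pooled with DNA-barcoded human transcription factors that had been expressed in yeast as GST fusions and captured on glutathione beads. The pools were incubated for 30 min at room temperature with 200 nmole of a random double-stranded 16-mer DNA library in Tris/NaCl/DTT/glycerol buffer, then washed, crosslinked with 0.1% formaldehyde, proximity-ligated (BsaI/T4 ligase, 1 h, 37 °C), PCR-amplified and sequenced on an Illumina NextSeq500. Binding signal is each hexamer's read frequency for a factor divided by its frequency for the tag-only sample.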
# GABPA = molecular target: T2, GABPA (Homo sapiens, UniProt Q06546 1-454)
# T2 sequence: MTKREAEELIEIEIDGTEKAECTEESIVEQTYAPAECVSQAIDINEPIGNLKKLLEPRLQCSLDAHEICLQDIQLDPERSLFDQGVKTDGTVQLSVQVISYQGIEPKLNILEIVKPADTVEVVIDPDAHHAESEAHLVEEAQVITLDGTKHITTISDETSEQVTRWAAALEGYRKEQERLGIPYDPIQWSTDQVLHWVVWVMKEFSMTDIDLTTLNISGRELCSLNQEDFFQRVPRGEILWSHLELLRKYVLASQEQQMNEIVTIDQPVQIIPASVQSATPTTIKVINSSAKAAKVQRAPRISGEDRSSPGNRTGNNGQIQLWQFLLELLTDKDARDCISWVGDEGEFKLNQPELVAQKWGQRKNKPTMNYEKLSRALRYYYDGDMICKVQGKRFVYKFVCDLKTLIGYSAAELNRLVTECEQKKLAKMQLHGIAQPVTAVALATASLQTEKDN
# Method in brief: as §1
# ERG = molecular target: T3, ERG (Homo sapiens, UniProt P11308 1-479)
# T3 sequence: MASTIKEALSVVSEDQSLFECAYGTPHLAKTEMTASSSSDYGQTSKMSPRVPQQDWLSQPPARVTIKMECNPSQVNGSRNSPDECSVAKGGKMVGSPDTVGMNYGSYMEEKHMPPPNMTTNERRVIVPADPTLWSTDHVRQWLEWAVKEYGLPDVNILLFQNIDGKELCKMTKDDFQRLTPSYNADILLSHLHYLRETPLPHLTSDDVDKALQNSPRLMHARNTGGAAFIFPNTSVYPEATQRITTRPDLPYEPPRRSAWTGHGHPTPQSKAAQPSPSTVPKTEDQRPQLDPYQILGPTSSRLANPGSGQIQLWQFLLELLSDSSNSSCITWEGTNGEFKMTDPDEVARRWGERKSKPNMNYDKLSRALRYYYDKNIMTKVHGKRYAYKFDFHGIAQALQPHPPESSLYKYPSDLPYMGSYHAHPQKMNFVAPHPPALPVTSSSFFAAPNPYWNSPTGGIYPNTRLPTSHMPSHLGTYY
# Method in brief: as §1
# ELF1 = ELF1 (Homo sapiens, UniProt P32519 1-619)
# Sequence of ELF1 (P32519 whole entry): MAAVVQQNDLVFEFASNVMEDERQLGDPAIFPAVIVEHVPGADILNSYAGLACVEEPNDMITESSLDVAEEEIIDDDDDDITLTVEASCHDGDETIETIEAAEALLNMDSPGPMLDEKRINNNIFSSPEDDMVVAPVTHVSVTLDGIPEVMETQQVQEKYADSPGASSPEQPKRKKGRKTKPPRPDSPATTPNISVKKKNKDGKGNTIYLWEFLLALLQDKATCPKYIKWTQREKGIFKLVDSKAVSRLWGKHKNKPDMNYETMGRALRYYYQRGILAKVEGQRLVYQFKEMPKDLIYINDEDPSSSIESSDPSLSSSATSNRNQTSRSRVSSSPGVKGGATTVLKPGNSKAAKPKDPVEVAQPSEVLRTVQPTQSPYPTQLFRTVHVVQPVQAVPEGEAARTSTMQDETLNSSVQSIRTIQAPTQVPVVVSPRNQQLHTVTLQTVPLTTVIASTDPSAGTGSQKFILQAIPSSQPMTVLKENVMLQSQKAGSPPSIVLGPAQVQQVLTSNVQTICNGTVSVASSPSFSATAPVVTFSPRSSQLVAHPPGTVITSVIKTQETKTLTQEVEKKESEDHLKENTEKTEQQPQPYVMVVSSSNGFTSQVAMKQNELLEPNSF
# Method in brief: as §1
# SPIB = SPIB (Homo sapiens, UniProt Q01892 1-262)
# Sequence of SPIB (Q01892 whole entry): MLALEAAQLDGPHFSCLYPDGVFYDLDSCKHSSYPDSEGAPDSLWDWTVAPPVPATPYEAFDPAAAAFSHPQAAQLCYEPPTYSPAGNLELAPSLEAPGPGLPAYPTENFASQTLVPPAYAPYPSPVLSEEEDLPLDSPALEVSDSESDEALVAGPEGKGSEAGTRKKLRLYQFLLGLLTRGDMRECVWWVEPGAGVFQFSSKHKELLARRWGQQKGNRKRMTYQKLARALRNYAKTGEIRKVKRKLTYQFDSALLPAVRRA
# Method in brief: as §1
# ELF4 = ELF4 (Homo sapiens, UniProt Q99607 1-663)
# Sequence of ELF4 (Q99607 whole entry): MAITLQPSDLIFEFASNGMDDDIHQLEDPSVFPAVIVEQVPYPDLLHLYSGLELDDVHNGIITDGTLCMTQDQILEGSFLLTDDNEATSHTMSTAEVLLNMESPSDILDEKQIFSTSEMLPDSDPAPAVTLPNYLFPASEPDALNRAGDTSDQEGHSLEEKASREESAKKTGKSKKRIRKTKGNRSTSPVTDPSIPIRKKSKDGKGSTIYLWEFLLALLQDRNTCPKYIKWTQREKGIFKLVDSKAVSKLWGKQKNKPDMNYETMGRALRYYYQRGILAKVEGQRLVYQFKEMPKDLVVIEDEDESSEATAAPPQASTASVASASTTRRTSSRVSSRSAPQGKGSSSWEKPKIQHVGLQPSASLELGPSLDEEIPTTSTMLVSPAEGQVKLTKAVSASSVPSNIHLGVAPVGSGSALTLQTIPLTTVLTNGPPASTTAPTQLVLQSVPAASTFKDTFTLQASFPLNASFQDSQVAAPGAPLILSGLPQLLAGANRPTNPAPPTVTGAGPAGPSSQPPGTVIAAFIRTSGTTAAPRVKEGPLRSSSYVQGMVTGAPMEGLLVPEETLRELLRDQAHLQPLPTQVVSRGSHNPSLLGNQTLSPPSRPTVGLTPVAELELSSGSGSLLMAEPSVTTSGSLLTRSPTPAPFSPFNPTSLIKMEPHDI
# Method in brief: as §1
# ELK4 = molecular target: T4, ELK4 (Homo sapiens, UniProt P28324-2 1-405)
# T4 sequence: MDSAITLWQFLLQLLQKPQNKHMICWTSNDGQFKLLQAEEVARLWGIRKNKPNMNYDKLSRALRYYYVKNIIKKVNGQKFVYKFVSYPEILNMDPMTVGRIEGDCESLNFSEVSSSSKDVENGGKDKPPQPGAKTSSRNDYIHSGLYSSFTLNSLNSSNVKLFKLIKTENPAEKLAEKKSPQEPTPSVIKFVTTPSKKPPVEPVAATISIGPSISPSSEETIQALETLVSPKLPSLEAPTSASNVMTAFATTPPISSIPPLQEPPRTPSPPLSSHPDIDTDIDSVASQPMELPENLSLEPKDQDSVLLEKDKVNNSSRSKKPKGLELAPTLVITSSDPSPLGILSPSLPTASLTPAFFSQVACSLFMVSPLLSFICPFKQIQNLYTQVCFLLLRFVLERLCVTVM
# Method in brief: as §1
# ELF3 = molecular target: T5, ELF3 (Homo sapiens, UniProt P78545 1-371)
# T5 sequence: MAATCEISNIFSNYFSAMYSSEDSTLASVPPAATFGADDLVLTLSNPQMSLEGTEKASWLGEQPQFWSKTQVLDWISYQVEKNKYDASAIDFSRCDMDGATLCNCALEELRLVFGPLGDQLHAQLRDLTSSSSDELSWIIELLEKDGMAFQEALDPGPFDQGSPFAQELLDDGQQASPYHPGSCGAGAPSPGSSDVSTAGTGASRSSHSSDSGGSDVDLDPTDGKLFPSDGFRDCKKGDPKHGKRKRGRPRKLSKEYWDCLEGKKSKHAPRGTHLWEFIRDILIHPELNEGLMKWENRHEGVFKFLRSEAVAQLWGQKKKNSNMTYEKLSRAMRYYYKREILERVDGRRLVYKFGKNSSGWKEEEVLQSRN
# Method in brief: as §1
# ERF = molecular target: T6, ERF (Homo sapiens, UniProt P50548 1-548)
# T6 sequence: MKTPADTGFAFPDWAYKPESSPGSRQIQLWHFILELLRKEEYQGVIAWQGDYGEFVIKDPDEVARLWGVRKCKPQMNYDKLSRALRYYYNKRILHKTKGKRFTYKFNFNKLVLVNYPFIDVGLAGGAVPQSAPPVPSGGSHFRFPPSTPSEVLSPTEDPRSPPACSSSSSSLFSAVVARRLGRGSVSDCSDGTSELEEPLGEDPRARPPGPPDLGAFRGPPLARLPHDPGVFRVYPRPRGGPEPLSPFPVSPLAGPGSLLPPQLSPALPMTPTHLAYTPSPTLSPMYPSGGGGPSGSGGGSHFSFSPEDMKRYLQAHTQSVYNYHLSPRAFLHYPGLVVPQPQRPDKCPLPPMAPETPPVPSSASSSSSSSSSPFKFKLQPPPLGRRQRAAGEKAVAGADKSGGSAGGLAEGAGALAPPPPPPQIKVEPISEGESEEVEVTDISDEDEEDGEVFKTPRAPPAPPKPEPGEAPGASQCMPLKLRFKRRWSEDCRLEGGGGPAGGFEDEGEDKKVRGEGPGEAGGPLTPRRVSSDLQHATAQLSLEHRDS
# Method in brief: as §1
# ETV3L = molecular target: T7, ETV3L (Homo sapiens, UniProt Q6ZN32 1-361)
# T7 sequence: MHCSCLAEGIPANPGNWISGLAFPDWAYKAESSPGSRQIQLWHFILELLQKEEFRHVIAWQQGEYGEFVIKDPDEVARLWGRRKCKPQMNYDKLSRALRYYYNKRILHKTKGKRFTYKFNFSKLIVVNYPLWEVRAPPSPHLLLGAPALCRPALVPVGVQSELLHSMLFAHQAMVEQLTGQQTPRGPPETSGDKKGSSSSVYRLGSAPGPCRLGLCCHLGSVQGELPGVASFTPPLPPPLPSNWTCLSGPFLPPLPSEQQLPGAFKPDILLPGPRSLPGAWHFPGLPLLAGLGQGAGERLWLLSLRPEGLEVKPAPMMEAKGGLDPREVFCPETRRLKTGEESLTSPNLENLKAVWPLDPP
# Method in brief: as §1
# SPDEF = molecular target: T8, SPDEF (Homo sapiens, UniProt O95238 1-335)
# T8 sequence: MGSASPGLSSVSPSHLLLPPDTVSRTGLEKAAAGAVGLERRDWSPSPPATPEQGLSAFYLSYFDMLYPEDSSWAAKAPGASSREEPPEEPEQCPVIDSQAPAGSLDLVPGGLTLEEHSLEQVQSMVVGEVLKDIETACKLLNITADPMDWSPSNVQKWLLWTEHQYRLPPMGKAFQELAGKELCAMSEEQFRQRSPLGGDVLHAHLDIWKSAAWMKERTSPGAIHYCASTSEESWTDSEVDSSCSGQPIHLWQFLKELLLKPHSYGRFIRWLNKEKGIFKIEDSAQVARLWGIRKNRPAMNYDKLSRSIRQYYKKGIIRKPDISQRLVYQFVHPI
# Method in brief: as §1
# ETV3 = molecular target: T9, ETV3 (Homo sapiens, UniProt P41162-2 1-143)
# T9 sequence: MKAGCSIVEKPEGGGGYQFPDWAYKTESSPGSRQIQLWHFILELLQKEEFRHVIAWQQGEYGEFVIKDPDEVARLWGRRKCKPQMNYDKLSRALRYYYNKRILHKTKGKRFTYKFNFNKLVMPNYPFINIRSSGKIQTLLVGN
# Method in brief: as §1
# ETV6 = ETV6 (Homo sapiens, UniProt P41212 1-452)
# Sequence of ETV6 (P41212 whole entry): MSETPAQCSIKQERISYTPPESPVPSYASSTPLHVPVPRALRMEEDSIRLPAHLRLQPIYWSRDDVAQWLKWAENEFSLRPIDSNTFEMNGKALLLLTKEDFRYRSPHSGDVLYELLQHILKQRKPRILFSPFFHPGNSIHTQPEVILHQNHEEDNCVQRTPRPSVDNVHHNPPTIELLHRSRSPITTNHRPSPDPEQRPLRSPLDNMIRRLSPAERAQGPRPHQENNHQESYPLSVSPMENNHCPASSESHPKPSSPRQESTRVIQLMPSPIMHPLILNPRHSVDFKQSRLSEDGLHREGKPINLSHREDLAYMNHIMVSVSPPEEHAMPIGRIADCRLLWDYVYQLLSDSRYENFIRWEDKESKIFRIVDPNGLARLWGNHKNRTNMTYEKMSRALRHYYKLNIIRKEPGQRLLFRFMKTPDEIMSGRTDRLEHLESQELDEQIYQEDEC
# Method in brief: as §1
sequence,measurement,setting,value
CACCTG,binding signal,ELK1,"1.06 fold enrichment (6-mer frequency, TF over GST control)"
same,binding signal,GABPA,"1.01 fold enrichment (6-mer frequency, TF over GST control)"
same,binding signal,ERG,"1.06 fold enrichment (6-mer frequency, TF over GST control)"
same,binding signal,ELF1,"1.09 fold enrichment (6-mer frequency, TF over GST control)"
same,binding signal,SPIB,"1.03 fold enrichment (6-mer frequency, TF over GST control)"
same,binding signal,ELF4,"1.08 fold enrichment (6-mer frequency, TF over GST control)"
same,binding signal,ELK4,"1.09 fold enrichment (6-mer frequency, TF over GST control)"
same,binding signal,ELF3,"1.05 fold enrichment (6-mer frequency, TF over GST control)"
same,binding signal,ERF,"1.07 fold enrichment (6-mer frequency, TF over GST control)"
same,binding signal,ETV3L,"1.05 fold enrichment (6-mer frequency, TF over GST control)"
same,binding signal,SPDEF,"1.07 fold enrichment (6-mer frequency, TF over GST control)"
same,binding signal,ETV3,"1.03 fold enrichment (6-mer frequency, TF over GST control)"
same,binding signal,ETV6,"1.06 fold enrichment (6-mer frequency, TF over GST control)"
